Experimental data: PubChem BioAssay (NCATS)
Values joined by “and” are separate entries in the source; they are usually repeats but may differ in a detail not shown here. Equal entries are not always repeated. Inconclusive results are not listed. Active and inactive are the calls of the source. Unless noted, the call rests on the fitted dose curve; in most records, active means well fitted curve in the direction sought with a large enough effect; inconclusive means small, poorly fitted or top-dose-only effect, or another doubt; inactive means no such curve, though single readings can be large; an effect the other way counts as inactive or inconclusive.

Experiments:
[1] = target: Glucocorticoid receptor (Homo sapiens) (UniProt P04150); assay: GR-EFC Redistribution (AID 451; calls by dose curve; further: potency means the concentration at half of the fitted maximal effect); conditions: CHO-K1 GR-EFC translocation, beta-gal luminescence, 2 h
In short: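 Translocation of GR-ED fusion to nuclear EA restores b-gal, read by luminescence after 1 h room-temperature detection. Engineered CHO-K1 biosensor cells, 1,000/well, exposed 2 h at 37 C to titrations up to 46 uM final.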

[2] = target: Mitogen-activated protein kinase 10 (Mus musculus) (UniProt Q61831); assay: JNK3 AlphaScreen Assay (AID 530; active means well fitted curve in either direction with a large enough effect, not every such curve was filed as active;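 further: kinase came from lysate of stimulated human HepG2 cells; signal reports phosphorylation of biotinylated GST-cJun 1-79 at Ser73 with 10 µM ATP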); conditions: JNK3 lysate, c-Jun phosphorylation; series mostly up to 57.1 µM
In short: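 Room-temperature AlphaScreen kinase assay; pre-activated HepG2 lysate as JNK3 source, biotin-GST-cJun(1-79) substrate, 10 uM ATP, compound 15 min preincubation.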

[3] = target: 3',5'-cyclic-AMP phosphodiesterase 4B (Homo sapiens) (UniProt Q07343); assay: qHTS Assay for Inhibitors of PDE-IV (AID 607; active means well fitted activation curve with a large enough effect in the main read-out, with a control signal flat, not every such curve was filed as active; further: potency means the concentration at half of the fitted maximal effect); conditions: HEK293 ACTOne CNG channel cells, membrane potential fluorescence; series mostly up to 22.9 µM
In short: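 HEK293 ACTOne cells with CNG channel (1000/well), endogenous PDE4; membrane potential dye, compounds up to 22.9 uM final. Fluorescence Ex 535/Em 590; RO 20-1724 (100 uM final) as reference.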

[4] = Cell Viability - NIH 3T3 (AID 541); conditions: NIH 3T3 cell viability, qHTS; series mostly up to 92.2 µM; further: nearly all actives have a fitted effect of over 25% in size
In short: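 NIH 3T3 mouse embryo fibroblasts (1000 cells/well) were plated in complete medium and treated with compound for 40 hr at 37 °C. Viability was read as intracellular ATP by CellTiter-Glo luminescence; AC50 values came from Hill-equation fits of concentration-response data.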

[5] = Cell Viability - HUV-EC-C (AID 542); conditions: HUV-EC-C endothelial cell viability, qHTS; series mostly up to 92.2 µM; further: nearly all actives have a fitted effect of over 35% in size
In short: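 HUV-EC-C normal human vascular endothelial cells, 1000 cells/well, pre-incubated 5 hr at 37 °C, then exposed to compounds for 40 hr at 37 °C in complete medium. Viability measured as intracellular ATP by CellTiter-Glo luminescence; AC50 from Hill fits.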

[6] = Cell Viability - H-4-II-E (AID 543); conditions: H-4-II-E rat hepatoma viability; series mostly up to 92.2 µM; further: nearly all actives have a fitted effect of over 35% in size
In short: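 Rat hepatoma H-4-II-E cells (1500/well) were plated, incubated 5 hr at 37 °C, then exposed to compounds for 40 hr at 37 °C. Cellular ATP was read by CellTiter-Glo luminescence; AC50 came from Hill-equation fits of concentration-response data.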

[7] = Cell Viability - SH-SY5Y (AID 544); conditions: SH-SY5Y neuroblastoma cell viability; series mostly up to 92.2 µM; further: nearly all actives have a fitted effect of over 55% in size
In short: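 Human neuroblastoma SH-SY5Y cells (1500/well) in complete medium were exposed to compounds for 40 hr at 37 °C; intracellular ATP was then quantified by CellTiter-Glo luminescence after 20 min at room temperature. AC50 came from Hill-equation concentration-response fits.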

[8] = Cell Viability - Renal Proximal Tubule (AID 545); conditions: renal proximal tubule cells viability; series mostly up to 91.7 µM; further: nearly all actives have a fitted effect of over 40% in size
In short: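 Primary rat renal proximal tubule cells (1000/well) were treated with compounds for 40 hr at 37 °C in complete medium. Intracellular ATP was measured by CellTiter-Glo luminescence, and AC50 values came from Hill-equation fits of concentration-response data.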

[9] = Cell Viability - Mesenchymal (AID 546); conditions: mesenchymal cells viability, qHTS; series mostly up to 91.7 µM;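 further: cells exposed to compound for 40 hours before reading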
In short: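 AC50 values reflect the drop in intracellular ATP in a human kidney mesenchymal line derived from normal glomeruli. Treatment lasts 40 hr at 37 °C in complete medium, and the signal comes from CellTiter-Glo luminescence.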

[10] = Cellular Toxicity (caspase-3) HepG2 (AID 654); conditions: HepG2 caspase-3 activation, luminescence, 0% = DMSO only, 100% = tamoxifen; series mostly up to 92.2 µM;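 further: cells exposed to compound for 16 hours before reading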
In short: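 HepG2 cells (1500/well) in complete medium were treated with compounds for 16 hr at 37 °C. Caspase-3/7 activity was then read as luminescence from peptide-aminoluciferin cleavage. AC50 came from Hill fits, normalized to DMSO and 100 uM tamoxifen.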

[11] = Cellular Toxicity (caspase-3) Jurkat (AID 655); conditions: Jurkat caspase-3 activation, luminescence, DMSO = 0%, tamoxifen = 100%; series mostly up to 92.2 µM;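 further: cells exposed to compound for 16 h at 37 °C before reading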
In short: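 Jurkat cells (5000/well) in complete medium were treated with compounds for 16 hr at 37 °C, then Caspase-Glo 3/7 luminescence was read after 20 min at room temperature. Data normalized to DMSO (basal) and 100 uM tamoxifen (100%); AC50 from Hill fit.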

[12] = Cellular Toxicity (caspase-3) HUV-EC-C (AID 656); conditions: HUV-EC-C cells, caspase-3 activation (apoptosis), vehicle = 0, 100 µM tamoxifen = 100%; series mostly up to 92.2 µM
In short: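 HUV-EC-C endothelial cells, 1000/well, were pre-incubated 5 hr at 37°C, then exposed to compounds for 16 hr at 37°C. Caspase-Glo 3/7 luminescence was read after 20 min at room temperature. AC50 came from Hill fits, normalized to DMSO and 100 uM tamoxifen.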

[13] = Cellular Toxicity (caspase-3) SHSY5Y (AID 657); conditions: SH-SY5Y caspase-3 activation, DMSO zero, 10 µM staurosporine = 100%; series mostly up to 91.7 µM
In short: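 SH-SY5Y human neuroblastoma cells (1500/well) were treated with compounds for 16 h at 37 °C, then Caspase-Glo 3/7 luminescence was read after 1 h at room temperature. Data normalized to DMSO and 10 uM staurosporine; AC50 from Hill fits.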

[14] = Cellular Toxicity (caspase-3) BJ (AID 658); conditions: BJ fibroblasts, luminescence, normalized: DMSO 0%, staurosporine 100%; series mostly up to 91.7 µM
In short: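 Readout: Caspase-Glo 3/7 luminescence increase in BJ cells after 16 hr treatment at 37 °C. Staurosporine and tamoxifen served as positive controls; AC50 values came from Hill modelling of data normalized to DMSO and 10 uM staurosporine.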

[15] = Cellular Toxicity (caspase-3) MRC-5 (AID 659); conditions: MRC-5 cells, luminescence, normalized: DMSO 0%, 10 µM staurosporine 100%; series mostly up to 91.7 µM
In short: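 Concentration-dependent caspase 3/7 activation is measured in human normal lung fibroblasts (MRC-5) following 16-hour treatment. AC50 values come from standard Hill-equation modeling of luminescence normalized to DMSO and 10 uM staurosporine.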

[16] = Cellular Toxicity (caspase-3) Mesangial (AID 660); conditions: mesangial cells, normalized: DMSO 0%, 100 µM tamoxifen 100%; series mostly up to 91.7 µM;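 further: cells exposed to compound for 16 h before the caspase read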
In short: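 Human renal glomerular mesangial cells (1000/well) were treated with compounds for 16 h at 37 °C in complete medium, then caspase 3/7 activity was read by Caspase-Glo luminescence. Data were normalized to DMSO and 100 uM tamoxifen; AC50 from Hill fits.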

[17] = Cellular Toxicity (caspase-3) SK-N-SH (AID 661); conditions: SK-N-SH caspase-3 activation, qHTS, DMSO as zero, staurosporine as full; series mostly up to 91.7 µM
In short: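 SK-N-SH human neuroblastoma cells (1500/well) were treated with compounds for 16 hr at 37 °C in complete medium; caspase 3/7 activity was read by Caspase-Glo luminescence. AC50 came from Hill fits of data normalized to DMSO and 10 uM staurosporine.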

[18] = Cellular Toxicity (caspase-3) Hek293 (AID 664); conditions: HEK293 caspase-3 activation, DMSO = 0%, 100 µM tamoxifen = 100%; series mostly up to 92.2 µM;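 further: cells exposed to compound for 16 h at 37 °C before readout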
In short: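 HEK293 cells were exposed to compounds in complete medium for 16 hr at 37 °C, then caspase-3/7 activity was read by Caspase-Glo 3/7 luminescence after 20 min at room temperature. Data normalized to DMSO and 100 uM tamoxifen; AC50 from Hill fits.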

[19] = Cellular Toxicity (caspase-3) N2a (AID 665); conditions: N2a cells, luminescence, normalized: DMSO 0%, 10 µM staurosporine 100%; series mostly up to 92.2 µM;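 further: compound exposure lasted 16 h at 37 °C before readout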
In short: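 Mouse N2a neuroblastoma cells (1500/well) were treated with compounds for 16 h at 37 °C, then caspase-3/7 activity was read by Caspase-Glo luminescence after 1 h at room temperature. Data were normalized to DMSO and 10 uM staurosporine; AC50 from Hill fits.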

[20] = Cellular Toxicity (caspase-3) NIH 3T3 (AID 666); conditions: NIH 3T3 caspase-3 activation, apoptosis/toxicity, 0% DMSO, 100% is 100 µM tamoxifen; series mostly up to 92.2 µM;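 further: caspase signal read after 16 h compound exposure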
In short: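 Mouse NIH 3T3 fibroblasts (1000 cells/well) were treated with compound for 16 hr at 37°C in complete medium; caspase-3/7 activity was read by Caspase-Glo luminescence. Normalized to DMSO and 100 uM tamoxifen; AC50 from Hill fits.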

Measured: Potency

Chain of 3',5'-cyclic-AMP phosphodiesterase 4B (Homo sapiens) (Q07343 whole entry, looked up): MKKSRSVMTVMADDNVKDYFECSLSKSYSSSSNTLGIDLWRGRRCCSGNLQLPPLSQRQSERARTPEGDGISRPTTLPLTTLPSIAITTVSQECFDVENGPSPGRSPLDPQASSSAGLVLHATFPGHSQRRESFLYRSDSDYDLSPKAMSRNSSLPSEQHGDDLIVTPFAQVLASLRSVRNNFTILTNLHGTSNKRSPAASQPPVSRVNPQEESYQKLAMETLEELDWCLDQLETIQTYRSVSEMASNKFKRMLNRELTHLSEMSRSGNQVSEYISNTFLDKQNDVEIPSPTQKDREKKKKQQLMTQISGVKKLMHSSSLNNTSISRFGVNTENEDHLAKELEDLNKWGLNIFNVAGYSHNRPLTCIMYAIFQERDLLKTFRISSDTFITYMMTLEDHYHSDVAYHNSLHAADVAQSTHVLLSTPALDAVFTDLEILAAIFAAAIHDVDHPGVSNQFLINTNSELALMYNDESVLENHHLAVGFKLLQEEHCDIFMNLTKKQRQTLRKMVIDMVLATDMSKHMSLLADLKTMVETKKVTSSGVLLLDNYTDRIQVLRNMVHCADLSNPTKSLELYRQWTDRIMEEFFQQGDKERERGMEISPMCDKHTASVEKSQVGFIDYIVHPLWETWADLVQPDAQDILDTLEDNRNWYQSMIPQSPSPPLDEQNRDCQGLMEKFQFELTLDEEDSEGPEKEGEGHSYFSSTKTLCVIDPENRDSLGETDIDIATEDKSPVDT
Chain of Glucocorticoid receptor (Homo sapiens) (P04150 whole entry, looked up, the tested form may be a part): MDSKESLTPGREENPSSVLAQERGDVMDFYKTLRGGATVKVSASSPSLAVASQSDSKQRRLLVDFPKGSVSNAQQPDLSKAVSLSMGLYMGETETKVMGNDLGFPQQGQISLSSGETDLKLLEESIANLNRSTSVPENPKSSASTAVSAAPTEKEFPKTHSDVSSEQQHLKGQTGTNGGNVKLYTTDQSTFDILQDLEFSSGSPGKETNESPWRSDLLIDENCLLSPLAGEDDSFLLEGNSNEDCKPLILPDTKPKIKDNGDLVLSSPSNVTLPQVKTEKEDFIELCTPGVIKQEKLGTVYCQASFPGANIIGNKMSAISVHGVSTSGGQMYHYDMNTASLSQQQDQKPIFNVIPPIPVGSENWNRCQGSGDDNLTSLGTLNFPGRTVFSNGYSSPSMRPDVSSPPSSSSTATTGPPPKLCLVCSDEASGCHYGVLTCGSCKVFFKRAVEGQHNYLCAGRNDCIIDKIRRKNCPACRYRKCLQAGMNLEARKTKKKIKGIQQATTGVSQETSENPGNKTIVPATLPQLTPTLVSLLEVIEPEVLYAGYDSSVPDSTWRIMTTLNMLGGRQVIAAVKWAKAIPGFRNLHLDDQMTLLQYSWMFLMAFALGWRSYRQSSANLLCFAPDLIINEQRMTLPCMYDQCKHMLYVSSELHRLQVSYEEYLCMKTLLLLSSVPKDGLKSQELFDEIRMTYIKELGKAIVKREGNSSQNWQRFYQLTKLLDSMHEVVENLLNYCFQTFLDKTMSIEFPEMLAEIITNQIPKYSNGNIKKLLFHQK

COc1ccc(C(=O)c2c(C)n(CCN3CCOCC3)c3cc(I)ccc23)cc1
inactive: [1] > 46 µM

Cn1cnc(CCN)c1
inactive: [1] > 46 µM | [2] | [3]

c1ccc(CCCN2CCN(CCOC(c3ccccc3)c3ccccc3)CC2)cc1
inactive: [1] > 46 µM | [2] | [3]

CCCN(CCC)[C@@H]1CCc2ccc(O)cc2C1
inactive: [1] > 46 µM | [2] | [3]

CCOC(=O)c1cncn1[C@H](C)c1ccccc1
inactive: [1] > 46 µM | [2] | [3]

C#CCOC(=O)C1=CCCN(C)C1
inactive: [1] > 46 µM | [2]
active: [3] 0.398 µM

O=C(O)Cc1cnc[nH]1
inactive: [1] > 46 µM | [2] | [3]

c1ccc2sc(C3(N4CCCCC4)CCCCC3)cc2c1
inactive: [1] > 46 µM | [2] | [3]

Clc1cnc(Oc2ccc(Oc3ncc(Cl)cc3Cl)cc2)c(Cl)c1
inactive: [1] > 46 µM | [2] | [3]

Cc1c(C(=O)c2cccc3ccccc23)c2cccc3c2n1[C@H](CN1CCOCC1)CO3
inactive: [1] > 46 µM | [2] | [3]

NCc1cc(=O)[nH]o1
inactive: [1] > 46 µM | [2] | [3]

C[C@@H]1O[C@H](C[N+](C)(C)C)C[C@H]1O
inactive: [1] > 46 µM | [2]
active: [3] 3.16 µM

COC(=O)[C@@H](N)CCCN=C(N)N[N+](=O)[O-]
inactive: [1] > 46 µM | [2]

NC(=NCCC[C@H](N)C(=O)O)N[N+](=O)[O-]
inactive: [1] > 20.6 µM | [2]

CC1=NN=C(c2ccc(N)cc2)c2cc3c(cc2C1)OCO3
inactive: [1] > 46 µM | [2] | [3]

O=C(O)CC[N+](=O)[O-]
inactive: [1] > 46 µM | [2] | [3]

O=c1cccc2n1CC1CNC[C@H]2C1
inactive: [1] > 46 µM | [2] | [3]

S=C(NC1CCCCC1)N1CCC(c2cnc[nH]2)CC1
inactive: [1] > 46 µM | [2] | [3]

CCCCc1ccc(C(=O)O)nc1
inactive: [1] > 46 µM and > 20.6 µM | [2] | [3]

CN[C@@H]1C[C@@H](c2ccc(Cl)c(Cl)c2)c2ccccc21
inactive: [1] > 46 µM | [2] | [3]

C[C@@H](N)Cc1cnc[nH]1
inactive: [1] > 46 µM | [2] | [3]

CC(=O)OCC1=C(C(=O)O)N2C(=O)[C@@H](N)[C@@H]2SC1
inactive: [1] > 20.6 µM | [2] | [3]

NCCc1c[nH]c2ccccc12
inactive: [1] > 46 µM | [2] | [3]

Cc1nccc2c1[nH]c1ccccc12
inactive: [1] > 46 µM and > 20.6 µM | [2] | [3]

CCCN1CCC[C@H](c2cccc(O)c2)C1
inactive: [1] > 46 µM | [2] | [3]

CC(C)Oc1cccnc1N(C)C1CCN(Cc2ccccc2)CC1
inactive: [1] > 46 µM | [2] | [3]

Cc1nc(-c2ccc(-c3ccc(C(=O)N4CCc5cc6c(cc54)C4(CCN(C)CC4)CO6)cc3)c(C)c2)no1
inactive: [1] > 46 µM | [2]

O=C1CCCN1CC#CCN1CCCC1
inactive: [1] > 46 µM | [2] | [3]

CCCN1CCO[C@@H]2c3cc(O)ccc3OC[C@H]21
inactive: [1] > 46 µM | [2] | [3]

COc1ccc2c(c[n+](C)c3c4cc5c(cc4ccc23)OCO5)c1OC
inactive: [1] > 46 µM | [2] | [3]

CC(=O)NCCc1c[nH]c2ccccc12
inactive: [1] > 46 µM | [2] | [3]

O=C(O)COc1ccccc1
not listed: [1] | [3]
inactive: all other assays above

OCCCBr
not listed: [1] | [3]
inactive: all other assays above

c1cc2ccc3cccc4ccc(c1)c2c34
not listed: [1] | [2] | [3]
inactive: all other assays above
